Source: the supplement of paper PMC3342239
Where a name gives a salt, the structure may show the parent alone.

test system: Saccharomyces cerevisiae; assay: fraction of cells in G1 phase (DNA content, flow cytometry); higher = more cells with unreplicated DNA (G1 delay); conditions: temperature: 30 C; YPD; JTY2953 pdr5 snq2 (sensitized); drug added to: cultures diluted from stationary phase; 6-7 h
How it was run: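 For the G1 fraction, the Dean-Jett-Fox G1 peak area was divided by the sum of the G1 and G2/M areas. S. cerevisiae in YPD at 30°C received library drugs and was fixed 6–7 h later for sensitized JTY2953 (diluted 1∶200 from overnight, final 20 µg/ml), 6 h later for dividing JTY2953, or 4.33 h later for BY4741. Fixed cells were stained with SYTOX Green and 10,000 events recorded by flow cytometry.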

SMILES	fraction of cells in G1 phase
CCOc1ccccc1OCCN[C@H](C)Cc1ccc(OC)c(S(N)(=O)=O)c1 [Tamsulosin HCl] (48.9571 µM)	0.507
O=C(N[C@H](CO)[C@H](O)c1ccc([N+](=O)[O-])cc1)C(Cl)Cl [Chloramphenicol] (61.8937 µM)	0.482
OCc1cc(C(O)CNCCCCCCOCCCCc2ccccc2)ccc1O (configuration not stated) [Salmeterol] (48.1257 µM)	0.472
C[C@]12C=CC(=O)C=C1CC[C@@H]1[C@@H]2[C@@H](O)C[C@@]2(C)[C@H]1CC[C@]2(O)C(=O)CO [Prednisolone] (55.4855 µM)	0.466
C=C1CC[C@H](O)C/C1=C/C=C1\CCC[C@]2(C)[C@@H]([C@H](C)CCCC(C)(C)O)CC[C@@H]12 [Calcifediol] (49.9188 µM)	0.545
CC(=O)OCC(=O)NCCCOc1cccc(CN2CCCCC2)c1 [Roxatidine acetate HCl] (57.3977 µM)	0.461
CN(C)C(=O)C(CCN1CCC(O)(c2ccc(Cl)cc2)CC1)(c1ccccc1)c1ccccc1 [Loperamide] (38.9864 µM)	0.512
COC(=O)Nc1nc2cc(Sc3ccccc3)ccc2[nH]1 [Fenbendazole] (66.8106 µM)	0.421
Nc1nc(O)c2ncn(CCC(CO)CO)c2n1 [Penciclovir] (78.9694 µM)	0.461
NC[C@H]1CC[C@H](C(=O)O)CC1 [Tranexamic acid] (127.226 µM)	0.504
Nc1ccn([C@@H]2O[C@H](CO)[C@@H](O)[C@@H]2O)c(=O)n1 [Cytarabine] (82.2297 µM)	0.477
C1COC(NC(C2CC2)C2CC2)=N1 [Rilmenidine hemifumarate] (110.956 µM)	0.483
CCCc1cc(C(N)=S)ccn1 [Prothionamide] (110.943 µM)	0.482
CCc1ccc(CCOc2ccc(CC3SC(=O)NC3=O)cc2)nc1 (configuration not stated) [Pioglitazone] (56.1093 µM)	0.477
O=C(O)Cc1ccccc1Nc1c(Cl)cccc1Cl [Diclofenac, Na] (67.5321 µM)	0.473
C/N=C(/NC#N)NCCSCc1csc(NC(=N)N)n1 [Tiotidine] (64.0163 µM)	0.478
Cc1scc2c1N(C(=O)CN1CCN(C)CC1)c1ccccc1NC2=O [Telenzepine 2HCl] (53.9845 µM)	0.498
COC(=O)c1ccccc1O [Methyl salicylate] (131.448 µM)	0.513
CN1C(C(=O)Nc2ccccn2)=C(O)c2sccc2S1(=O)=O [Tenoxicam] (59.2806 µM)	0.469

SMILES	fraction of cells in G1 phase
COc1ccc2[nH]c([S+]([O-])Cc3ncc(C)c(OC)c3C)nc2n1 (configuration not stated) [Tenatoprazole] (57.7349 µM)	0.486
COc1cc2c(cc1OC)-c1c/c(=N\c3c(C)cc(C)cc3C)n(C)c(=O)n1CC2 [Trequinsin HCl] (45.2489 µM)	0.425
CC(C)NCC(O)COc1cccc2ccccc12 (configuration not stated) [Propranolol] (77.1155 µM)	0.477
C#C[C@]1(O)CC[C@H]2[C@@H]3[C@H](C)CC4=C(CCC(=O)C4)[C@H]3CC[C@@]21C [Tibolone] (64.009 µM)	0.56
C[C@@H]1C[C@H]2[C@@H]3CCC4=CC(=O)C=C[C@]4(C)[C@@]3(F)[C@@H](O)C[C@]2(C)[C@@]1(O)C(=O)CO [Dexamethasone] (50.9591 µM)	0.504
NC(N)=Nc1nc(CSCC/C(N)=N/S(N)(=O)=O)cs1 [Famotidine] (59.2687 µM)	0.499
C[C@H](N[C@@H](CCc1ccccc1)C(=O)O)C(=O)N1CCC[C@H]1C(=O)O [Enalaprilat] (57.4049 µM)	0.491
O=C(O)c1cn(C2CC2)c2cc(N3CCNCC3)c(F)cc2c1=O [Ciprofloxacin] (60.3592 µM)	0.461
COc1cc2nc(N3CCN(C(=O)C4COc5ccccc5O4)CC3)nc(N)c2cc1OC (configuration not stated) [Doxazosin mesylate] (44.2981 µM)	0.442
C[C@@](Cc1ccc(O)c(O)c1)(NN)C(=O)O [Carbidopa] (88.404 µM)	0.482
CN(Cc1ccc(C(C)(C)C)cc1)Cc1cccc2ccccc12 [Butenafine] (62.9964 µM)	0.405
Nc1nc2c(ncn2COCCO)c(=O)[nH]1 [Acycloguanosine] (88.8066 µM)	0.472
CN/C(=N\c1ccc(C2=NNC(=O)CC2C)cc1)NC#N (configuration not stated) [Siguazodan] (70.3425 µM)	0.493
Cc1c(Cl)cccc1Nc1ccccc1C(=O)O [Tolfenamic acid] (76.4204 µM)	0.53
CC(C)C[C@H](NC(=O)[C@@H](Cc1c[nH]c2ccccc12)NC(=O)[C@H](Cc1ccc(O)cc1)NC(=O)[C@H](CO)NC(=O)[C@H](Cc1c[nH]c2ccccc12)NC(=O)[C@H](Cc1c[nH]cn1)NC(=O)[C@@H]1CCC(=O)N1)C(=O)N[C@@H](CCCNC(=N)N)C(=O)N1CCC[C@H]1C(=O)NCC(N)=O [Triptorelin] (15.2499 µM)	0.468
CC(N)C12CC3CC(CC(C3)C1)C2 (configuration not stated) [Rimantadine HCl] (111.54 µM)	0.484
C[C@H]1[C@H](NC(=O)/C(=N\OC(C)(C)C(=O)O)c2csc(N)n2)C(=O)N1S(=O)(=O)O [Aztreonam] (45.9309 µM)	0.489
CCOc1nc2cccc(C(=O)O)c2n1Cc1ccc(-c2ccccc2-c2nnn[nH]2)cc1 [Candesartan] (45.4065 µM)	0.506
